PG9 Ab binder: binders of HIV-1 gp120 antibody PG9, primary screen, biochemical, TR-FRET; HIV-1 gp120 / PG9 antibody interaction; TR-FRET gp120-PG9 antibody binding; inhibition, % at 6.7 µM; 0.43% of 360,000 active; in the data active means inhibition above about 8.5%
rCAG binder: binders of r(CAG) RNA repeats, primary screen, biochemical, fluorescence; inhibition, % at 3 µM; 1.3% of 370,000 active; r(CAG) RNA repeat, TO-PRO-1 dye displacement fluorescence;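 active means inhibition above the plate cutoff, the mean of all test compounds on that plate plus 3 SD, cut at about 35% in these data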;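 further: 0% = DMSO alone and 100% = 100 µM mitoxantrone as full dye displacement; higher means more dye released from RNA so lower well fluorescence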
Granule exo inh: LAMP-1 surface exposure blockers, TALL-104 cells – cell-based, flow cytometry, MLPCN library, primary screen | TALL-104 LAMP-1 surface exposure; cells stimulated with thapsigargin and PMA | inhibition, % at 10 µM | 0.66% of 360,000 active;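 active means inhibition above about 55%, limit read from the data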
ABCB6 inh 2: ABCB6 transporter inhibitors, primary screen, K562-ABCB6 cells, flow cytometry, MLPCN library; fluorescence ratio to DMSO, % at 10 µM; 0.19% of 360,000 active; K562-ABCB6 porphyrin accumulation, 1 h; hits give low values;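 active means fluorescence ratio to DMSO below 75%, the collection mean minus 3 SD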;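 further: signal is porphyrin accumulated inside mitochondria; 100% equals median channel fluorescence of DMSO control wells; lower ratio means ABCB6 inhibition with less porphyrin fluorescence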
Target sequence (Q9NP58 whole entry, looked up): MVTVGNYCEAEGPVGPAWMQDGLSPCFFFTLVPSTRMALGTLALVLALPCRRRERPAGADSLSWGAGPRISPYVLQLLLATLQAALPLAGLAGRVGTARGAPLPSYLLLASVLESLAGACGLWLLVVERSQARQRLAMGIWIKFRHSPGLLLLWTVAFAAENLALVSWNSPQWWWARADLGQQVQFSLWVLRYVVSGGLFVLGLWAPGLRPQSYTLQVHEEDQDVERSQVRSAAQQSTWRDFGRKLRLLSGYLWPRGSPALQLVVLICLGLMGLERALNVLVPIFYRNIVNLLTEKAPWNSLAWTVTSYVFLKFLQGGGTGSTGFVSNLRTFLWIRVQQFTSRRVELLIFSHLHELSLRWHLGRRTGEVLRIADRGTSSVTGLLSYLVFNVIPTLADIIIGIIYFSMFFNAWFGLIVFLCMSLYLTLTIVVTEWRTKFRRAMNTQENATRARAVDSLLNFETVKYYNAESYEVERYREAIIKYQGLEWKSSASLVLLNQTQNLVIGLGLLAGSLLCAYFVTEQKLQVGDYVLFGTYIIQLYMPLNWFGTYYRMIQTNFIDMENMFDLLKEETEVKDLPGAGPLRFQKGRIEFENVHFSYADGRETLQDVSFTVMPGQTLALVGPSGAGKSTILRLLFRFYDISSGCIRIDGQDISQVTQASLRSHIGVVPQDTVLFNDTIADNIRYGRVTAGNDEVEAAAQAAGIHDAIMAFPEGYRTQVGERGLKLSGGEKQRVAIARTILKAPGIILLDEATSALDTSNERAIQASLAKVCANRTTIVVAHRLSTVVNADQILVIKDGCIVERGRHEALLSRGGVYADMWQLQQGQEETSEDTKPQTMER
rCAG binder conf: small molecules binding CAG repeat RNA – biochemical, fluorescence, confirmation | shares compounds with rCAG binder | r(CAG) RNA repeat, TO-PRO-1 dye displacement fluorescence | inhibition, % at 3 µM | 70% of 4,300 active;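 active means inhibition above a per-plate cutoff, the mean inhibition of sample wells plus 3 SD, cut at about 35% in these data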;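 further: loss of TO-PRO-1 fluorescence as compound displaces dye from 1x1 AA loop RNA; 0% = DMSO only wells and 100% = 100 µM mitoxantrone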
dCAG dye counter: displacement of TO-PRO-1 from CAG DNA duplex, counter-screen for rCAG RNA repeat binder project, biochemical, fluorescence, TO-PRO-1 dye, d(CAG) DNA oligo | shares compounds with rCAG binder | d(CAG) DNA oligo TO-PRO-1 dye displacement | inhibition, % at 3 µM | 94% of 4,300 active;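 active means inhibition above its plate's cutoff, the mean test-well inhibition plus 3 SD, cut at about 4.8% in these data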;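 further: 0% = DNA dye mix with DMSO and 100% = 100 µM mitoxantrone; hits displace the dye from DNA and so lower well fluorescence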
Numbers without * were called inactive; . = no result given. Compounds with a hit are over-represented: about 2.5% of the library has one in this group of screens.

SMILES | PG9 Ab binder | rCAG binder | Granule exo inh | ABCB6 inh 2 | rCAG binder conf | dCAG dye counter
CC1CCN(S(=O)(=O)c2ccc3c(c2)NC(=O)CS3)CC1 | -0.7 | 1.3 | -0.9 | 94.0 | . | .
COc1ccc(-c2ccc(NS(=O)(=O)c3cc([N+](=O)[O-])ccc3C)cc2)nn1 | 1.3 | 25.3 | -1.9 | 98.0 | . | .
COc1ccc(-c2nnc(SCC(=O)Nc3ccc(C(=O)O)cc3)n2-c2ccc(Cl)cc2)cc1 | -0.1 | 46.5* | 6.0 | 105.0 | 49.6* | 15.2*
COc1ccc(C2=NOC(C(=O)N3CCCc4ccccc43)C2)cc1 (stereo unspecified) | 0.8 | -9.7 | 0.6 | 104.0 | . | .
CCOc1cccc(C(=O)Nc2ccc3c(c2)OCCO3)c1 | -1.7 | -3.4 | 5.2 | 101.0 | . | .
N#CC(=Cc1ccccn1)c1nc(-c2ccc(Cl)cc2)cs1 | 0.8 | 16.1 | -0.8 | 165.0 | . | .
CCOC(=O)C(=CNc1ccc(N2CCCCC2)c(S(=O)(=O)Nc2ccccc2OC)c1)C(=O)OCC | 1.6 | 0.1 | 0.3 | 97.0 | . | .
CC(=O)N(Cc1ccccc1)c1nccs1 | -0.4 | 2.4 | . | . | . | .
CCN(CC)S(=O)(=O)c1ccc(NS(=O)(=O)c2ccc(OC)c([N+](=O)[O-])c2)cc1 | -0.8 | 42.5* | -1.8 | 100.0 | 18.4 | 3.9
CCC(CC)C(=O)NCCCN1CCOCC1 | -0.7 | -1.0 | -6.1 | 94.0 | . | .
COC(=O)[C@]12C[C@H](CC(=O)NCc3cccc(C(F)(F)F)c3)C(=O)N(CCc3ccc(OC)c(OC)c3)C1=C[C@H](COCc1ccccc1)O[C@@H]2C | . | 1.5 | . | . | . | .
CCc1cc(C(=O)O)c(NC(=O)C(c2ccccc2)c2ccccc2)s1 | 0.8 | 41.4* | 2.1 | 105.0 | 36.0* | 8.4*
CCN/N=C(\Cc1nc2ccccc2[nH]1)c1ccccc1 | -2.7 | 4.1 | 2.2 | 95.0 | . | .
Cc1cc(NS(=O)(=O)c2ccc(NC(=O)COc3ccc(Br)cc3)cc2)nc(C)n1 | 3.4 | 35.5* | -3.2 | 93.0 | 35.5* | 10.3*
Cc1ccc(S(=O)(=O)N2[C@@H](c3ccccc3)C(C(=O)O)=CC[C@H]2c2cccs2)cc1 | 0.8 | 41.7* | 3.7 | 97.0 | 42.6* | 9.4*
N=c1c(S(=O)(=O)c2ccc(Cl)cc2)cc2c(=O)n3ccccc3nc2n1Cc1ccco1 | 1.5 | 36.2* | 9.0 | 99.0 | 55.6* | 25.1*
Cc1c(CCC(=O)O)c(=O)oc2cc(OCc3ccccc3Br)ccc12 | 3.8 | 56.3* | 6.5 | 101.0 | 43.4* | 8.8*
CCOc1cc(/C=C/c2ccc3cccc([N+](=O)[O-])c3n2)cc(Cl)c1O | 0.2 | 41.3* | -0.9 | 98.0 | 33.2 | 13.4*
Cc1cc(C(=O)O)ccc1-c1ccc(/C=C2\NC(=O)N(Cc3ccccc3Cl)C2=O)o1 | . | . | -6.1 | 102.0 | . | .
Cc1c(C(=O)NNC(=S)Nc2ccc(S(N)(=O)=O)cc2)oc2ccccc12 | -1.8 | 52.3* | 2.8 | 97.0 | 31.7 | 11.0*
COc1cc(/C=C(\C(=O)O)c2ccc(S(=O)(=O)N3CCCC3)s2)ccc1OCCC(C)C | 0.6 | 71.6* | 0.5 | 105.0 | 57.4* | 20.1*
CCC(Oc1ccc(C)cc1)C(=O)Nc1ccc(S(=O)(=O)Nc2nccs2)cc1 (stereo unspecified) | -4.6 | 52.7* | 6.8 | 94.0 | 33.4 | 8.8*
COc1ccc(-c2csc(NC(=S)NC(=O)/C=C/c3ccco3)n2)cc1Br | 0.9 | 66.8* | -1.7 | 99.0 | 33.5 | 16.3*
CCCCn1nc(C(=O)N2CCN(S(=O)(=O)c3ccccc3)CC2)c2ccccc2c1=O | 1.6 | -4.6 | -5.9 | 98.0 | . | .
CC1=Nc2cc(C(=O)O)ccc2Sc2ccc(Br)cc21 | -1.4 | 50.5* | 0.4 | 102.0 | 55.2* | 22.1*
CCSc1nc2sc3c(c2c(=O)[nH]1)CCc1ccccc1-3 | 5.4 | 11.7 | 1.0 | 98.0 | . | .
C/C(CC(=O)N1CCCC1)=N\NC(=O)c1cc2ccccc2cc1O | 0.3 | 38.2* | -2.9 | 98.0 | 14.5 | 6.2*
Cc1ccc(C(=O)/C=C/c2ccc(-c3ccccc3[N+](=O)[O-])o2)cc1 | -0.7 | 20.7 | 48.4 | 118.0 | . | .

Bioassay records deposited in PubChem by several laboratories.
